Screening data as filed in PubChem.
AMPAR-TARP mod = modulates AMPAR-stargazin complexes; O88602+P19491; HEK293 GluA2+stargazin, membrane potential dye (FDSS), glutamate EC50; hits were called plate by plate, in both directions; calls only at 30 µM; 40,000 tested, 3.5% active;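 active means any of four per-well response measures lying three or more SD from its plate-wide compound average, in either direction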
Target sequence (O88602 whole entry, looked up): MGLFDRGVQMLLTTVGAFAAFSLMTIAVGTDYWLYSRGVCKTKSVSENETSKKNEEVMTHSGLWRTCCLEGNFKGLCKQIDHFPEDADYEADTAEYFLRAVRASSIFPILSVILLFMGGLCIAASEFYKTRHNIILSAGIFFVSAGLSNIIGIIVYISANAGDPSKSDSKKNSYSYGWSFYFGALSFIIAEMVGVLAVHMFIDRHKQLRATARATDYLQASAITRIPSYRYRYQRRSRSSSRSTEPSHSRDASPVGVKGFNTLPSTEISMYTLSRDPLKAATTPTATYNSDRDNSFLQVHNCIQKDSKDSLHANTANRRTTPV
Target sequence (P19491 whole entry, looked up): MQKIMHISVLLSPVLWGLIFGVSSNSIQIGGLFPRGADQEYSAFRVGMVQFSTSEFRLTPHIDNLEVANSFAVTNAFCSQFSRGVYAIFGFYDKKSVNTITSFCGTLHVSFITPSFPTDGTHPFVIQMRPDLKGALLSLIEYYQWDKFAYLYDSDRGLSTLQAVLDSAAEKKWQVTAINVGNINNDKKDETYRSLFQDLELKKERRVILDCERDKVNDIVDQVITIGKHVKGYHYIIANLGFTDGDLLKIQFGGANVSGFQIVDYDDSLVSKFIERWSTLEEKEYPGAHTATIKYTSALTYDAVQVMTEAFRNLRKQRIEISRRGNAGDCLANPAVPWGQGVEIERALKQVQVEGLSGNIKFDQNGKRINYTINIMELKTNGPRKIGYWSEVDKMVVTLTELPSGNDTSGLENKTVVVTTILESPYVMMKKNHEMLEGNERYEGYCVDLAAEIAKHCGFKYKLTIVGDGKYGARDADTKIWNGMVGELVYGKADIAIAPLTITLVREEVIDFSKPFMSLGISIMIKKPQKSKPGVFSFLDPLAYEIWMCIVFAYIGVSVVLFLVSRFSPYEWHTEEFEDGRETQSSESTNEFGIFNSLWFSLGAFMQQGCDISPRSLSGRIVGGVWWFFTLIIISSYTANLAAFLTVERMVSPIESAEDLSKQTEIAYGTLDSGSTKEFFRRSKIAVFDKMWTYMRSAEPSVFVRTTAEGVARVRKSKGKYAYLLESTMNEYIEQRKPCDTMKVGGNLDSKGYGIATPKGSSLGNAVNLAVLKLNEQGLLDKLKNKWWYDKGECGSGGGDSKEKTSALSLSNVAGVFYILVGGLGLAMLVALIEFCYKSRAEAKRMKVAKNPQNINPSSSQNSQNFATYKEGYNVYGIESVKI
GIRK2 activator = Activates human GIRK2-containing potassium channels; P48051; activation (% efficacy), % for hits at 37.5 µM; 34,000 tested, under 10 active; HEK293 GIRK2/NPY4 cells, thallium flux fluorescence;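 active means primary screen hit, no activity in plain HEK293 cells, and in GIRK2-only cells above 5% efficacy rising with concentration; inactive means the rest, including fluorescent compounds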;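 further: efficacy is normalized control-subtracted fluorescence 15 s after thallium addition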
* = called active by the depositor; i = inactive; . = no result given; + = active, no number; ! = a repeat was not active. The full list was thinned out, with hits kept by preference.

SMILES	AMPAR-TARP mod	GIRK2 activator
Cc1cc(=O)n2c(-c3cccc(NS(=O)(=O)c4cccs4)c3)csc2n1	i	i
Cn1cccc(C(=O)NCC2CCN(S(C)(=O)=O)CC2)c1=O	i	i
CCn1c(=O)c2c(nc3n(-c4cc(OC)ccc4OC)c(-c4ccccc4)cn23)n(C)c1=O	i	i
Cc1ccc(S(=O)(=O)N2CCN(CCn3cccn3)CC2)c(C)c1	+	i
COc1cccc(CCNS(=O)(=O)CCCOc2ccc(F)cc2)c1	i	i
O=C(NCC1CCN(c2ccccn2)CC1)Nc1cccc(C(F)(F)F)c1	i	.
COc1ccc(OC)c(S(=O)(=O)Nc2ccc(CC(N)=O)cc2)c1	i	i
CN1CC(c2nc3ccccc3n2Cc2ccccc2F)CC1=O (stereo not drawn)	i	.
COCCn1c(=O)c2c(nc3n2CC(C)CN3c2ccc(Br)cc2)n(C)c1=O (stereo not drawn)	+	.
COc1ccc(C(=O)Nc2nnc(-c3ccc(SC)cc3)o2)cc1OC	i	i
CCOC(=O)CC(=O)CSc1cc(C)c(C#N)c2nc3ccccc3n12	i	i
O=S(=O)(Oc1c(Cl)cc(Cl)c2cccnc12)N1CCCCC1	+	.
O=C(NCCc1ccccc1)NC1(c2nc(-c3cccnc3)no2)CCCCC1	i	i
CN(C)C(CNC(=O)c1ccc2ccccc2c1)c1cccs1 (stereo not drawn)	i	i
CCOc1ccc(-n2nnnc2SC(C)C(=O)Nc2ccccc2C(=O)OC)cc1 (stereo not drawn)	+	.
CC(C)(C)n1nc2c(c1NC(=O)C(=O)N1CCC(C(N)=O)CC1)CSC2	i	i
O=C(Nc1ccc(-c2ccc(N3CCOCC3)nn2)cc1)Nc1cccc(Cl)c1	+	i
CC(=O)N1CCc2c(sc3nc(SCc4cccc([N+](=O)[O-])c4)n(Cc4ccco4)c(=O)c23)C1	+	i
NC(=O)c1ccccc1NC(=O)C1CN(c2nc3c(C(F)(F)F)cccc3s2)C1	i	i
Cn1c(=O)c2cc(C(=O)NCCc3ccc(S(N)(=O)=O)cc3)sc2n(C)c1=O	+	i
CCOc1ccccc1NC(=O)NCCNc1cc(-n2cccn2)ncn1	i	i
CCOc1ccc2nc(N(Cc3ccncc3)C(=O)c3ccc([N+](=O)[O-])s3)sc2c1	i	i
COc1cccc(C(=O)Nc2nnc(-c3cc(C)nn3C)o2)c1OC	.	i
O=C(CSc1ccc([N+](=O)[O-])cc1[N+](=O)[O-])Nc1cccc(C(F)(F)F)c1	+	.
COC(=O)Cc1c(C)c2ccc(OCC(=O)c3ccc(OC)cc3)c(C)c2oc1=O	i	.
SMILES	AMPAR-TARP mod	GIRK2 activator
COc1ccc2nc(-c3cccc(NC(=O)c4ccco4)c3)cn2n1	i	i
O=C(Cc1ccc(F)cc1)NNC(=O)c1cccn(Cc2ccc(Cl)c(Cl)c2)c1=O	i	i
CC(=O)Nc1ccc(S(=O)(=O)NCC2CCN(Cc3ccco3)CC2)cc1	i	i
Cn1c(=O)[nH]c(=O)c2c1nc(N1CCN(CC(N)=O)CC1)n2CCCc1ccccc1	+	.
O=C(Nc1ccc2scnc2c1)c1ccc(Cl)cc1Cl	i	i
CSc1ccc(-c2noc(C3CCN(S(=O)(=O)c4ccc(Cl)cc4)CC3)n2)cc1	.	i
CC(C(=O)N1CCN(c2cccc(Cl)c2)CC1)c1ccc([N+](=O)[O-])cc1 (stereo not drawn)	+	.
O=C(NCCOc1ccc2nnc(-c3ccccc3)n2n1)Nc1ccccc1	i	i
O=C(Nc1ccccc1[N+](=O)[O-])C1CCCN(c2ccc(-c3ccccc3)nn2)C1 (stereo not drawn)	+	i
CCc1cc(CC)n(-c2nc3c(c(=O)n(CC(C)C)c(=O)n3C)n2CCOC)n1	i	.
COc1ccc(CNC(=O)/C(C#N)=C/N2CCN(Cc3ccc4c(c3)OCO4)CC2)cc1	+	i
CSc1ccc(CNC(=O)Cc2nnc(-c3cnccn3)o2)cc1	.	i
COc1ccc(C(=O)Nc2nnc(-c3cc(C)n(C)n3)o2)cc1OC	+	i
CCN1CCc2nc(N)sc2C1	+	i
CCN(CC)C(=O)CSc1ccnc2c1c(=O)n(C)c(=O)n2C	i	i
COC(=O)c1ccccc1N=Nc1c(N)[nH]n(-c2ccccc2)c1=O	+	.
Cc1cc(C)c(C)c(S(=O)(=O)NCC2CCN(Cc3ccco3)CC2)c1C	i	i
COc1cccc(C(=O)Nc2ccc3c(c2)CCCN3C(=O)c2ccccc2)c1OC	i	.
O=C(Nc1ccncc1NC(=O)C1CC1)C1CC1	i	i
Cn1c(=O)c2c(nc(N3CCOCC3)n2CCSc2ncccn2)n(C)c1=O	+	.
CCc1ccc(NCc2cc3cc4c(cc3n(CC(=O)Nc3cc(C)ccc3C)c2=O)OCCO4)cc1	i	i
CCCNC(=O)c1ccccc1N	i	.
COc1ccc(CNC(=O)c2ccc(NC(=O)Cn3c(C)cc(C)c(C#N)c3=O)cc2)c(OC)c1	+!	i
O=C1c2ccc(-n3c(=O)c4ccccc4c4ccccc4c3=O)cc2C(=O)N1c1ccccc1	i	.
CC(=O)c1sc(NC(=O)CCCS(=O)(=O)c2ccccc2)nc1C	i	i
SMILES	AMPAR-TARP mod	GIRK2 activator
Cn1ccnc1N1CCN(C(=O)c2ccc3c(c2)OCO3)CC1	i	i
CCC(C(=O)Nc1cc(-c2cn3nc(OC)ccc3n2)ccc1Cl)c1ccccc1 (stereo not drawn)	.	i
COCCNC(=O)CCc1csc(NC(=O)c2ccc[nH]c2=O)n1	+	i
O=C(Nc1ccccc1)Nc1ccc2c(c1)N(C(=O)c1ccccc1)CCC2	.	i
CCC(CC)C(=O)N1CCN(c2ncnc3c2nnn3-c2cccc(OC)c2)CC1	+	.
Cc1nnsc1C(=O)Nc1ccc2c(c1)N(C(=O)C1CC1)CC2	i	i
O=C(Cc1cccs1)N1CCOC(c2ccccc2)C1 (stereo not drawn)	.	i
CCOCCn1c(=NC(=O)c2ccn(C)n2)sc2cc(C(=O)OCC)ccc21	+	i
CC(=O)NCCc1nc2ccccc2n1Cc1c(C)cc(C)cc1C	i	i
COc1ccccc1C(=O)NCCNc1ccc(Nc2cccc(C)n2)nn1	.	i
CN(c1ccsc1C(=O)Nc1cccc(Cl)c1)S(=O)(=O)c1ccccc1	i	i
COC(=O)c1ccc2nc(NC(=O)C3CCCCC3)sc2c1	i	i
COc1cc(-c2nnc(NC(=O)c3cc(C)n(C)n3)o2)cc(OC)c1OC	+	i
Cc1ccc(OCC(=O)NCC(c2cccc3ccccc23)N2CCOCC2)cc1 (stereo not drawn)	i	i
CC(C)N(C)S(=O)(=O)c1ccc(C(=O)Nc2nc(-c3ccncc3)cs2)cc1	+	i
CCOC(=O)c1ccc(S(=O)(=O)NCCOc2ccc(-c3ccc(OC)cc3)nn2)cc1	i	i
Cc1noc(C)c1S(=O)(=O)NCC(O)(c1cccs1)C1CC1 (stereo not drawn)	i	i
CN(C)C(=O)c1ccc(-n2nc(C(F)(F)F)c3c2CCCC3)cc1	i	.
CCOc1ccc(-n2nnnc2SC(C)C(=O)Nc2cccc(OC)c2)cc1 (stereo not drawn)	+	.
